From PubChem
The list is not random: actives were taken first. Their share in the collection is about 1.1%.
BRCA1 expr up: increases BRCA1 expression; Potency, µM (top dose mostly 46.1 µM), for the others: at the highest dose activation, most hits filed as activators; actives 1.1% (n = 380,000); MCF7-BRCA1-FFLuc reporter, luminescence, 48 h; response scale: scaled: vehicle 0%, 10 µM genistein 100%; further: potency means the concentration at half of the fitted maximal effect; nearly all actives have a fitted effect of over 80% in size
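MCF7 cells carrying a BRCA1-firefly luciferase reporter (2000 cells/well, phenol-red free MEM) were attached for 2 h at 37 °C, then given compounds for 48 h. Luminescence was read 15 min after luciferase reagent; activity normalized to genistein (10 microM) and DMSO.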
PTHR1 agonist: PTHR1 (human) receptor agonism | Q03431 | HEK293 GP2 PTHR1 cells, GloSensor cAMP luminescence, 1 h | Potency, µM (highest dose often 115 µM), without a hit: at the highest dose activation, usual class: activators | actives 0.075% (n = 410,000); further: potency means the concentration at half of the fitted maximal effect; nearly all actives have a fitted effect of over 55% in size
Target sequence (Q03431 whole entry, looked up): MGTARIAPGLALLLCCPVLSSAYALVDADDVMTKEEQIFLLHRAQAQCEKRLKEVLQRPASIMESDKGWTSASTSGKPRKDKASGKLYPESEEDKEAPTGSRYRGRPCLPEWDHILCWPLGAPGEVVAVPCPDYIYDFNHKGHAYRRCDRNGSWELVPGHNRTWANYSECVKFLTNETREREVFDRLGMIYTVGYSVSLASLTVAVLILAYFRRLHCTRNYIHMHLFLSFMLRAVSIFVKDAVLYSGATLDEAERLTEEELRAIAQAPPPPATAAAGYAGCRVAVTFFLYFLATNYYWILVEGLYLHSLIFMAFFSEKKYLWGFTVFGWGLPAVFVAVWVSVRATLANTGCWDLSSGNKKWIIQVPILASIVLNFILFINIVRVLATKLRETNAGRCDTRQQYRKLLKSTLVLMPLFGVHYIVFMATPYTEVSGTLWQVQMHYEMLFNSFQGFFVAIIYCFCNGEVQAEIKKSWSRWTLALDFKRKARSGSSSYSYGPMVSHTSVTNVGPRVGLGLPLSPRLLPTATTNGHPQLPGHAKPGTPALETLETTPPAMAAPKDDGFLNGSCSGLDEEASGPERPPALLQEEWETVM
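HEK-293-derived GP2 cells expressing PTHR1 and a GloSensor cAMP reporter, 3,000/well, plated overnight, given luciferin plus IBMX (each 0.5 mM as added) for 1 h at 37 °C, then compound for 1 h at 37 °C. Luminescence was read after 15 min at room temperature.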
LDHA inh: LDHA (human) enzyme inhibition; purified LDHA, NADH/diaphorase-resazurin fluorescence; stronger effect = lower value; actives 0.15% (n = 480,000); AID 1347041; activity change, % (values are at about 110 or 230 µM); in the data active means activity change below about -30%; inconclusive means mostly about -25% to -30%;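 further: plate controls were DMSO wells for no effect and wells without enzyme for full effect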
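Remaining NADH was detected by diaphorase (0.133 mg/mL) converting 37 µM resazurin to fluorescent resorufin, read at 0 and 20 minutes. The preceding 5-minute room-temperature reaction used 2 nM LDHA, 0.2 mM sodium pyruvate and 0.06 mM NADH at pH 7.4.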
RGS4 inhibitor: human RGS4 inhibition; actives 0.039% (n = 390,000); Transcreener GDP fluorescence polarization, RGS4-accelerated GTP hydrolysis; Potency, µM (doses to about 114 µM), for the others: at the top dose activity change, negative = inhibition, most hits filed as inhibitors; P49798; further: potency means the concentration at half of the fitted maximal effect; on the % scale 0 is the no-effect control and ±100 the full control effect; nearly all actives have a fitted effect of over 75% in size
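MLSMR compounds (23 nl, pin-transferred) preincubated 10 min at room temperature with a 500nM (2x) first reagent, then RGS4 at 900nM (2x) plus Transcreener GDP mix added; fluorescence polarization (620/688 nm) read before and after 90 min at 30 °C.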
p53 reactivator: restores transcriptional activity of mutant p53; H1299 p53-A138V BP100-luciferase reporter, luminescence, 24 h; Potency, µM (top dose mostly 92.2 µM), without a hit: at the top dose activity change, positive = activation, actives largely listed as activators; actives 0.063% (n = 320,000); AID 504706; further: potency means the concentration at half of the fitted maximal effect; % of control where 0% means no effect; nearly all actives have a fitted effect of over 45% in size
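H1299 (p53-null), stable ts p53-A138V + BP100-Luc; 1000 cells/well, Opti-MEM/10% FBS; cpd 4 pt, 1:5; 24 h, 37 deg C, 5% CO2; detection reagent 10 min RT; luminescence.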
The depositor's hits bear a star; i = inactive; ? = inconclusive; / = no result given; [ ] = another dose, or the depositor's remark. Unless noted, the call rests on the fitted dose curve; in most records, active means well fitted curve in the direction sought with a large enough effect; inconclusive means small, poorly fitted or top-dose-only effect, or another doubt; inactive means no such curve, though single readings can be large; an effect the other way counts as inactive or inconclusive.

SMILES	BRCA1 expr up	PTHR1 agonist	LDHA inh	RGS4 inhibitor	p53 reactivator
Cc1cc(C(=O)COC(=O)c2ccc(O)cc2)c(C)n1CC(F)(F)F	7.94µM*	-40.1%	-3.0	1.3%	?
COc1ccc(C2=C(O)C(=O)N(Cc3ccco3)C2c2ccc(C(C)C)cc2)cc1 (configuration not stated)	/	/	-0.4	/	/
O=C(NCCc1c[nH]c2ccccc12)c1ccccc1	12.6µM*	-44.9%	-6.9	0.9%	-21.6%
Cc1ccc(OCc2cc(C(=O)NCCc3cccnc3)no2)cc1C	11.2µM*	i	-1.2	12.9%[56.9 µM]	26.6%
CC(C)c1ccc(NC(=O)Cn2nc3ccc(S(=O)(=O)C(C)(C)C)nn3c2=O)cc1	/	/	5.5	/	/
O=C(Nc1ccc(NC(=O)c2cccs2)cc1)c1ccccc1	27.7%	i	2.0	-41.5%	13.2%
Cc1cccc[n+]1CCCCCCCCCC[n+]1ccccc1C	2.0%	i	-0.1	-8.1%	-0.3%
COc1ccc(C(=O)C(C)OC(=O)c2cc(OC)cc(OC)c2)cc1 (configuration not stated)	/	/	1.0	/	/
CC(c1cccs1)N(C)S(=O)(=O)c1cc(C(=O)O)cs1 (configuration not stated)	/	/	-4.2	/	/
CCCOc1ccc(C(=O)Nc2ccc3c(c2)OCO3)cc1	3.16µM*	-26.4%	-2.5	-3.4%	3.0%
O=C(Nc1ccc(N2CCCC2)c(Cl)c1)c1ccc(Br)o1	3.98µM*	i	4.1	-4.4%	?
Fc1cccc(F)c1-c1nc(-c2ccncc2)no1	8.91µM*	-9.9%	-1.7	-8.4%	?
c1csc(CSc2nc3ccccc3s2)c1	7.94µM*	-13.5%[57.5 µM]	-3.6	-10.5%	?
O=C(c1cn[nH]c1-c1ccc(Cl)cc1)N1CCCCC1	/	/	-3.5	/	/
Cc1cc(C(=O)OCC(=O)Nc2ccc(C)c(F)c2)c2ccccc2n1	/	/	6.8	/	/
COc1cccc(NC(=O)CC(=O)c2ccc([N+](=O)[O-])cc2)c1	11.2µM*	-14.4%	0.8	-10.3%	16.7%
NC(=O)NC(=O)CSC1=Nc2ccccc2CS1	/	/	5.8	/	/
Clc1ccc(C=Nc2ccc(Nc3ccccc3)cc2)c(Cl)c1	/	/	8.3	/	/
Nc1nc(SCC(=O)Nc2ccc(OCc3ccccc3)cc2)n[nH]1	10µM*	-37.3%	0.1	-5.0%	6.3%
Oc1ccc(C2(c3ccc(Cl)cc3)CCCCC2)cc1	/	/	6.6	/	/
Cc1cc(N2CCN(C)CC2)nc2ccc(NC(=O)c3ccccc3F)cc12	11.2µM*	i	-1.2	-16.1%	?
CCOc1ccc(-c2cn(-c3ccc(OC)cc3)c(SCC(=O)Nc3ccccc3Cl)n2)cc1	/	i	-6.4	-11.7%	/
COc1ccc(C(=O)NCCn2ccc3ccccc32)c(OC)c1	7.94µM*	-8.3%[57.5 µM]	6.6	-16.9%	3.1%
Cc1cc(-c2nnco2)c(C)n1-c1ccc(F)cc1	98.0%	7.08µM*	-1.4	16.6%	-2.9%
Cc1c(Cl)cccc1NC(=S)NCCc1cccs1	/	/	3.5	/	/
SMILES	BRCA1 expr up	PTHR1 agonist	LDHA inh	RGS4 inhibitor	p53 reactivator
CCOC(=O)c1cc(-c2ccccc2)sc1NC(=O)CCN1CCN(C)CC1	/	/	-4.5	/	/
c1ccc(-c2cnnc(N3CCCCC3)n2)cc1	7.94µM*	-9.9%[57.5 µM]	-0.9	-17.0%	?
COc1ccc(NC(=O)c2cccc([N+](=O)[O-])c2)cc1	?	-2.3%	-7.7	10.0%	24.8%
CCCC(=O)Nc1ccc2nc(SCC(=O)Nc3nccs3)sc2c1	-2.7%	-11.2%	-34.6*	-16.2%	7.4%
Nc1ncnc2c1ncn2[C@@H]1O[C@H](COP(=O)(O)OP(=O)(O)OP(=O)(O)OP(=O)(O)OC[C@@H]2O[C@H](n3cnc4c(N)ncnc43)[C@@H](O)[C@H]2O)[C@@H](O)[C@H]1O	/	/	/	2.99µM*	/
O=C(CSc1ncccn1)N1CCCc2ccccc21	43.3%	i	-3.4	-6.0%	6.9%
CCOc1ccc(N2C(=O)CCC2=O)cc1	1.9%	i	-6.6	-16.4%	-8.0%
